Data published in PubChem BioAssay (EPA / NIEHS).
Several values for one entry are separate records, joined by “and”; a condition that tells them apart may be missing. Equal values may be shown once. A structure can be active in one record and inactive in another. Activity calls are given as the source filed them. The calls were made as follows: active = hit-call score of the fitted dose curve at least 0.9, where 1 is the maximum; inactive = score below 0.9.

Test: CCTE_Mundy_HCI_Cortical_Synap_Neur_Matur_NeuriteSpotCountPerNeuron: CCTE's Synaptogenesis and Neurite Maturation Assay in rat cortical cells for Neurite Spot Count per Neuron Count, Mundy Lab (AID 2284215)
Method: CCTE_Mundy_HCI_Cortical_Synap&Neurite_Matur is a multiplexed, cell-based-readout assay that uses rat primary cortical cells with measurements taken at 288.33 hours after chemical dosing in a microplate: 96-well plate.CCTE_Mundy_HCI_Cortical_Synap_Neur_Matur_NeuriteSpotCountPerNeuron is one of eight components of the CCTE_Mundy_HCI_Cortical_Synap&Neurite_Matur assay. It measures synaptogenesis and neurite maturation related to number of neurite-associated synapses (synaptophysin puncta) per neuron using High Content Imaging of fluorescently labelled markers.[…] Using a type of morphology reporter, loss -of-signal activity can be used to understand developmental effects.
Cells are plated onto 96 well plates and allowed 2 hr for attachment to the substrate. At days in vitro (DIV) 5, Cytosine Arabinoside (AraC) is added to arrest glial cell growth. Chemicals are dosed and a media change is performed at DIV 7 of differentiation and is continued through DIV 12 when the experiment is terminated. Cells are fixed with […] and Hoechst Dye. Cells are stained using Millipore Mouse anti-MAP2MAB3418 (1:800) and Millipore Rabbit anti-Synaptophysinsc-1750 (1:250) primary antibodies and Alexa Fluor-488 goat anti-mouse and AlexaFluor-546 goat anti-rabbit secondary antibodies to label neuronal cell nuclei, synapses and neurites. A Cellomics ArrayScan VTi HCS Reader is used for automated image acquisition and analysis of neurite outgrowth.

Structure (SMILES) | outcome | AC50
O=C(O)COc1ccc(Cl)cc1Cl | inactive | –
CNC(=O)CSP(=S)(OC)OC | inactive | 50 µM (active)
O=C(O)C(F)(F)C(F)(F)C(F)(F)C(F)(F)C(F)(F)C(F)(F)C(F)(F)F | inactive | –
CC1(C)C(C=C(Cl)Cl)C1C(=O)OC(C#N)c1ccc(F)c(Oc2ccccc2)c1 (stereo not given) | – | 72 µM (active) and 15 µM (active)
COP(=O)(OC)OC=C(Cl)Cl | inactive | 49 µM (active)
O=S(=O)(O)C(F)(F)C(F)(F)C(F)(F)C(F)(F)C(F)(F)C(F)(F)C(F)(F)C(F)(F)F | inactive | –
CC(C)N(C(=O)COc1nnc(C(F)(F)F)s1)c1ccc(F)cc1 | inactive | –
CC[C@H](C)[C@H]1O[C@]2(C=C[C@@H]1C)C[C@@H]1C[C@@H](C/C=C(\C)[C@@H](O[C@H]3C[C@H](OC)[C@@H](O[C@H]4C[C@H](OC)[C@@H](O)[C@H](C)O4)[C@H](C)O3)[C@@H](C)/C=C/C=C3\CO[C@@H]4[C@H](O)C(C)=C[C@@H](C(=O)O1)[C@]34O)O2 (tested in a mixture with another compound) | – | 1.19 µM (active)
O=[N+]([O-])/N=C1\NCCN1Cc1ccc(Cl)nc1 | inactive | –
COP(=S)(OC)Oc1ccc([N+](=O)[O-])cc1 | – | 15 µM (active)
CC1(c2ccc(Oc3ccccc3)cc2)OC(=O)N(Nc2ccccc2)C1=O (stereo not given) | – | 24.1 µM (active)
CCC(C)(C)C(=O)OC1=C(c2ccc(Cl)cc2Cl)C(=O)OC12CCCCC2 | inactive | –
O=S1OCC2C(CO1)C1(Cl)C(Cl)=C(Cl)C2(Cl)C1(Cl)Cl (stereo not given) | – | 15 µM (active)
